The text below walks through data of PubChem BioAssay AID1851 (National Center for Advancing Translational Sciences (NCATS), 2009).

The term AC50 denotes the concentration at which the activity in the assay is half-maximal.

In all, about 16,000 compounds went through this assay and about 5,800 (36%) were called active. Roughly 23% stayed inconclusive and do not appear here. Some of the results follow. Values without a mark were called inactive. The call rests on the fitted dose curve; in most records, active means well fitted curve in the direction sought with a large enough effect; inconclusive means small, poorly fitted or top-dose-only effect, or effect the other way; inactive means no such curve, though single readings can be large or run the other way.
On the % scale 0 is the no-effect control and ±100 the full control effect.

In this assay the target is Cytochrome P450 2C19 (Homo sapiens) (UniProt P33261). In words: Cytochrome panel assay with activity outcomes. As to conditions: recombinant CYP, pro-luciferin dealkylation, luminescence, p450-cyp2c19; series mostly up to 57.1 µM; activity, negative = inhibition: at the top concentration.
Chain of Cytochrome P450 2C19 (Homo sapiens) (P33261 whole entry, looked up): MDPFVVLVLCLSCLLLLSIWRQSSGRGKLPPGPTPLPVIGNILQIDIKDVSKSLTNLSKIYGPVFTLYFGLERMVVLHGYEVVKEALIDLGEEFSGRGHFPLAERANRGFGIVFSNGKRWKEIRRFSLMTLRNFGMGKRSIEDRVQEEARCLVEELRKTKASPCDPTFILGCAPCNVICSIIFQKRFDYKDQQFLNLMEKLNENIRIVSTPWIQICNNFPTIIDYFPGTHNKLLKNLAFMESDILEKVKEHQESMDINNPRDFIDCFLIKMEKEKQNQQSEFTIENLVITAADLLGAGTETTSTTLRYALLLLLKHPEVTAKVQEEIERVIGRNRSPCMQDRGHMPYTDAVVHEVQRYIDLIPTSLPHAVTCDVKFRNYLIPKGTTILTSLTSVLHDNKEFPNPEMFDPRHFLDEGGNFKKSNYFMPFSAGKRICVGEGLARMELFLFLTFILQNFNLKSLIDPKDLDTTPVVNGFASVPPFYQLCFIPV
Regarding `CCOC(=O)c1ccc(Cl)c(NC(=O)c2ccc(-c3ccccc3)cc2)c1`, the “activity, negative = inhibition” value was -23.7%.
The same measure, in the same setting: with `NC(N)=NNC(=O)C(=O)O` the figure was 28.3% [at 11.4 µM].
As to `CC(C)(C)C1CCC(OCC(O)CN2CCN(c3ccccc3)CC2)CC1` (stereo unspecified), the “activity, negative = inhibition” value is -16.8%.
Turning to `Cc1ccc(C)c(NC(=O)NCc2ccc(Cl)cc2)c1`, the AC50 was 1.58 µM (active).
For the compound `O=C(Nc1ncc(Cc2ccccc2)s1)C1COc2ccccc2O1` (stereo unspecified), the “activity, negative = inhibition” value was -19.2%.
Turning to `CC1CC(C)CN(CCCNC(=O)C2CCCN(c3nnc(N4CCCC4=O)s3)C2)C1` (stereo unspecified), the “activity, negative = inhibition” value is -4.77%.
In the case of `CN(Cc1ccccc1)C(=O)CC(c1ccccc1)c1cc(Cl)ccc1O` (stereo unspecified), the AC50 was 1.78 µM (active).
Take `CO[C@@H]1COC(=O)C/C=C\[C@H](C)COC(=O)[C@H](Cc2ccccc2)NC(=O)C/C=C\[C@H]1C`: the AC50 is 2.51 µM (active).
Regarding `NCCCCC(=O)O`, the “activity, negative = inhibition” value is 10.4%.
On the same count and under the same terms, in the case of `COC(=O)N1CCC[C@@]2(CCN(c3ncccn3)C2)C1` it was 3.42%; in that of `Cn1cccc1C(=O)N1CCC2(CC1)CCN(c1ncccn1)CC2`, -26.1%; in that of `COc1ccc(Oc2ncc3nc(-c4cccc(C#N)c4)c(=O)n(Cc4cccc(OC)c4)c3n2)cc1`, 2.61%.
Consider `COc1ccc(CCN(C)CCC(=O)Nc2c(C)cc(C)cc2C)cc1OC`, for which the AC50 entry was “inactive”.
The same measure, in the same setting: in the case of `O=C1C2C3c4ccccc4C(c4ccccc43)C2C(=O)N1c1nc(-c2ccccc2)cs1` (stereo unspecified) it was 1.78 µM (active).
Take `CN1CCN(c2ncc3nc(-c4cccc(C#N)c4)c(=O)n(C)c3n2)CC1`: the “activity, negative = inhibition” value is -41.4%.
Regarding `O=C(NC1CCCC1)C(c1ccc(F)cc1)N(Cc1ccc(F)cc1)C(=O)c1ccn[nH]1` (stereo unspecified), the AC50 was 5.01 µM (active).
Regarding `CCOc1[nH]n(-c2ccc(Cl)cc2)c(=O)c1C=Nc1ccc(Cl)cc1`, the “activity, negative = inhibition” value is -3.5%.
For the compound `CCCSc1nc(C)cc(C)c1C(N)=O`, the “activity, negative = inhibition” value is -5.23%.
`O=c1c(-c2cccc(F)c2)nc2cncnc2n1-c1ccccc1`: the AC50 is 15.8 µM (active).
Turning to `CO[C@@H](C(C)C)[C@@H](C)[C@@H]1OC(=O)C[C@@H]1O`, the “activity, negative = inhibition” value was 2.42% [at 11.4 µM].
With `C[C@@H]1O[C@@H](n2cc(F)c(=O)[nH]c2=O)[C@H](O)[C@@H]1O`, the “activity, negative = inhibition” value was -13.4%.
Regarding `Cc1cccc(-n2nc([N+](=O)[O-])c(=NCc3cccnc3)n2O)c1`, the AC50 is 6.31 µM (active).
Still for that read-out and setting: with `CN1CCN(c2ncnc3ccc(-c4ccccc4Cl)cc23)CC1` the figure was 3.98 µM (active).
As for `COC(=O)[C@@]1(Cc2ccccc2)[C@H]2c3cc(C(=O)N4CCCC4)n(CC4CC4)c3C[C@H]2CN1C(=O)c1ccccc1`, the AC50 is 3.16 µM (active).
With `O=c1cc(N2CCN(c3cccc(Cl)c3)CC2)[nH]c(=O)n1C1CCCCC1`, the concentration at half-maximal activity (AC50) was 2.51 µM (active).
`CC(=O)c1ccc(-n2nnnc2SCC(=O)Nc2cccc(NC(=O)c3ccco3)c2)cc1`: the AC50 is 3.16 µM (active).
As to `CC(=O)Nc1ccc2c(c1)OCCOCCOc1cc(NC(C)=O)ccc1OCCOCCOCCO2`, the “activity, negative = inhibition” value is -22.4%.
Same read-out and setting: in the case of `Cn1cccc1C(=O)N1CCC2(CC1)CCN(C(c1ccccc1)c1ccccc1)CC2` it was -14.1%.
With `Cc1nc2sc(C#N)c(N)c2c2c1CCCC2`, the AC50 was 11.2 µM (active).
Consider `O=C(NC(=S)Nc1nc(-c2ccc(Br)cc2)cs1)c1cccnc1`, for which the half-maximal activity concentration (AC50) was 10 µM (active).
Regarding `CNCC[C@H](Oc1ccccc1C)c1ccccc1`, the “activity, negative = inhibition” value is -21.1%.
Still for that read-out and setting: in the case of `CCS(=O)(=O)N1CCC(C(=O)NCc2ccco2)CC1` it was -10.1%.
Consider `CC(=O)OC[C@@H]1O[C@H](CCO/N=C(\C)CCN2CCc3nc(-c4ccccc4)c(-c4ccccc4)cc3C2)C=C[C@@H]1OC(C)=O`, for which the activity, negative = inhibition was -28.2% [at 11.4 µM].
On the same count and under the same terms, with `CCOC(=O)CCN1C(=O)[C@H]2[C@H]3[C@H](O)[C@H](O)C/C(=N/OC[C@@H](O)COCc4ccco4)[C@@H]3CC[C@@H]2C1=O` the figure was 40.5% [at 11.4 µM].
With `COc1ncc2nc(-c3ccc(F)cc3)c(=O)n(Cc3ccc(F)cc3)c2n1`, the “activity, negative = inhibition” value is 1.23%.
The same measure, in the same setting: with `COc1ncc2nc(-c3ccc(Cl)cc3)c(=O)n(C)c2n1` the figure was 0.0431%.
Turning to `O=c1c(-c2ccc(F)c(F)c2)nc2cncnc2n1C1CC1`, the “activity, negative = inhibition” value is -7.87%.
For `Cc1cc(Oc2ccccc2)nc(-c2ccccc2)n1`, the AC50 was 11.2 µM (active).
Regarding `CC(C)c1cc(C(F)(F)F)nc(NNc2nc(C(C)C)cc(C(F)(F)F)n2)n1`, the AC50 was 2.51 µM (active).
Turning to `O=c1oc2c(CN3CCOCC3)c(O)ccc2c2ccccc12`, the AC50 is 14.1 µM (active).
For the compound `CCN1CCCC1CNC(=O)C(=O)Nc1ccccc1OC` (stereo unspecified), the “activity, negative = inhibition” value was -21.8%.
